Experimental data reported in PubChem BioAssay AID449762 (Southern Research Specialized Biocontainment Screening …, 2010).
In all, about 330,000 compounds went through this assay and about 1,900 (0.58%) were called active. Not shown: some 4% with an inconclusive outcome. Not all results are given here. Results with a measured potency or affinity are listed apart. A number with no mark means an inactive call. No stated cut-off is given here; in the data, inconclusive means inhibition above about 70% without an active follow-up result; inactive means below that.

assay: M. tuberculosis growth inhibition, HTS (AID 449762);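 further: bacterial growth assessed after seven days of incubation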; conditions: M. tuberculosis H37Rv growth inhibition, 7H9 media; at 25 µM; stronger effect = higher value

SMILES	inhibition [%]
COc1ccccc1Cn1c(=S)[nH]c2cc(C(=O)NCC3CCCO3)ccc2c1=O (centres undefined)	2.37
CC(=O)N1CCc2c(sc(NC(=O)C3CC3)c2-c2nc3ccccc3s2)C1	15.3
CC(=O)Nc1scc(C)c1-c1nc2ccccc2s1	26
Cc1ccccc1NC(=O)Cn1c(C)nc2ccc(NC(=O)C3CC3)cc2c1=O	2.87
NS(=O)(=O)c1ccc(N2N=C(c3ccccc3)CC2c2ccccc2)cc1 (centres undefined)	16.9
NS(=O)(=O)c1ccc(N2N=C(c3ccccc3)CC2c2ccc(F)cc2)cc1 (centres undefined)	12.8
O=C(O)c1ccccc1C(=O)NCCc1c(C(=O)O)[nH]c2ccc(Cl)cc12	7.67
COc1cccc(NC(=O)CSc2nc3ccccc3c(=O)n2CCCC(=O)NCCCN2CCOCC2)c1	-10.7
CCOC(=O)c1ccc(NC(=S)NCCc2ccc(OC)c(OC)c2)cc1	47.4
CCOC(=O)c1ccc(NC(=O)Nc2ccc(F)cc2)cc1	0.77
O=C(O)C1CCN(c2ccc(S(=O)(=O)N3CCOCC3)cc2[N+](=O)[O-])CC1	-9.82
Cn1cnc(C(=O)NC2CCN(C(=O)OC(C)(C)C)CC2)c1C(=O)NC1CCN(C(=O)OC(C)(C)C)CC1	-7.54
CC(C)Cn1c(N2CCN(C(=O)c3cccs3)CC2)nc2ccccc21	-9
CCn1c(N2CCN(C(=O)/C=C/c3ccccc3)CC2)nc2ccccc21	6.08
CSc1nc2ccccc2n1CC(=O)Nc1c(C)n(C)n(-c2ccccc2)c1=O	-4.84
CCOc1ccc(CN2C(=O)c3ccccc3C2C(=O)NC(C)CC)cc1OC (centres undefined)	2.03
O=C(NCc1ccco1)c1ccc(-c2ccccc2Cl)o1	-1.96
COc1ccc(CCC(=O)OC(C)C(=O)c2ccc(C)cc2)cc1 (centres undefined)	-2.54
COc1ccc(Sc2ncnc3onc(C)c23)cc1	3.37
Cc1noc2ncnc(Sc3c(Cl)cccc3Cl)c12	47.8

SMILES	inhibition [%]
O=C(O)/C=C/C(=O)Nc1ccccc1-c1ccccc1NC(=O)/C=C/C(=O)O	3.08
CCn1nc(C)c(CCC(=O)O)c1C	4.75
Cc1ccc(/C=C/C(=O)OCC(=O)NCCc2ccc(S(N)(=O)=O)cc2)o1	-0.03
COc1ccc(/C=N/Nc2ncnc3scc(-c4ccccc4)c23)cc1OC	-0.49
COc1cccc(/C=N/Nc2ncnc3scc(-c4ccccc4)c23)c1OC	8.3
CC1CCCCN1C(=O)Nc1ccccc1Cl (centres undefined)	-0.25
O=S(=O)(c1ccc(S(=O)(=O)N2CCN3CCCC3C2)cc1)N1CCCC1 (centres undefined)	-15.1
CCOC(=O)c1sc(NC(=O)CSc2nc3ccccc3s2)c(C(=O)OCC)c1C	12.6
Cc1c(O)cc2n(c1=O)-c1ccc(Cl)cc1C2(C)C	-11.1
CCc1c(O)cc2n(c1=O)-c1ccc(Cl)cc1C2(C)C	-2.84
Cc1ccsc1C1Nc2ccc3ncccc3c2C2=C1C(=O)CCC2 (centres undefined)	2.32
O=C(Nc1ccc(Cl)cn1)Nc1ccccc1F	-4.27
COCCn1c(=NC(=O)c2cc(Cl)sc2Cl)sc2cc(S(N)(=O)=O)ccc21	-0.08
C=CCn1c(=NC(=O)c2cc(Cl)sc2Cl)sc2cc(S(N)(=O)=O)ccc21	-3.02
Oc1ccccc1CN1CCN(C(O)(c2ccccc2)c2ccccc2)CC1	12.9
N/C(=N\OC(=O)c1cc(Cl)ccc1Cl)c1ccccn1	30
COc1cc(OC)c(C(=O)O/N=C(\N)c2ccccn2)cc1OC	7.81
C=CC[C@@H](CC(=O)N[C@@H](CO)Cc1ccccc1)C(=O)N[C@H](COC(=O)[C@@H](CC=C)Cc1ccc(F)cc1)C(C)(C)C	-11
CCc1ccc(/C=C2/C(=O)N(c3ccccc3)C(=S)N2CC(=O)OC)s1	10.2
CCc1ccc(/C=C2/C(=O)N(CC)C(=S)N2C)s1	12.3

SMILES	inhibition [%]
O=c1cc(CSc2ccc([N+](=O)[O-])cc2)nc2sccn12	-11.9
CCN(CC)CCCNC(=O)c1cc2c(Cl)nc3ccccc3c2s1	5.92
O=C(NCCCN1CCCC1)c1cc2c(Cl)nc3ccccc3c2s1	9.47
O=[N+]([O-])c1ccc(C(=S)N2CCN(Cc3ccccc3)CC2)cc1	6.67
CCCCOC(=O)Nc1ccc(S(=O)(=O)Nc2cc(C)nc(C)n2)cc1	50.1
CCCCOC(=O)Nc1ccc(S(=O)(=O)Nc2nc(C)cc(C)n2)cc1	0.81
O=C(CSC(=S)N1CCCCC1)c1ccccc1	69.2
O=c1c(-c2ccc(O)cc2)coc2cc(O)ccc12	3.16
Cc1oc2cc(O)ccc2c(=O)c1-c1cnn(-c2ccccc2)c1	-3.21
CCc1ccc(-c2cc(C(=O)Nc3c(C)n(C)n(-c4ccccc4)c3=O)c3ccccc3n2)s1	5.93
Cc1[nH]n(-c2ccccc2)c(=O)c1/C=N/N(c1ccccc1)c1ccccc1	62.4
Cc1ccc2nc(N=C(N)N)nc(C)c2c1	12.5
CCCC(=O)N/C(N)=N/c1nc(C)c2cc(C)ccc2n1	45.9
CCC(=O)N/C(N)=N/c1nc(C)c2cc(C)c(C)cc2n1	7.41
Cc1cc2nc(/N=C(\N)NC(=O)N3c4ccccc4Sc4ccccc43)nc(C)c2cc1C	-0.79
COc1ccc(C(=O)Nc2cnccn2)cc1[N+](=O)[O-]	-6.82
O=C(CCN1C(=O)c2ccccc2C1=O)Nc1nc2ccccc2s1	10.8
NC(=O)[C@@H]1CC2(CC(c3cccc(NC(=O)[C@H]4CCC(=O)N4)c3)=NO2)CN1C(=O)COc1ccc(Cl)cc1 (some centres undefined)	0.87
Cc1cccc(C(=O)Nc2cccc3cccnc23)c1	25.4
